From the supplement of paper PMC6555819

Key:
Assay in all cases: PBM binding z-score (relative to random genomic background probes); higher = stronger binding; sequences stand for … in GC…GCGATTGACAGCGTAGAATGAAGG
[1] = test system: FXR:RXRa (NR concentration 270 nM, RXRa partner concentration 90 nM)
Summary of the method: (§1)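 Binding z-scores take random background probes as their reference. They come from custom Agilent 4×180K protein-binding microarrays incubated 1 h with ligand-free nuclear receptor dimers, with antibodies against each partner (one per run) detecting binding. Scanned fluorescence was regression-normalized.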

[2] = test system: LXRa:RXRa (NR concentration 270 nM, RXRa partner concentration 90 nM)
Summary of the method: as §1

[3] = test system: LXRa homodimer (NR concentration 270 nM)
Summary of the method: as §1

[4] = test system: LXRb:RXRa (NR concentration 270 nM, RXRa partner concentration 90 nM)
Summary of the method: as §1

[5] = test system: LXRb homodimer (NR concentration 270 nM)
Summary of the method: as §1

[6] = test system: PPARa:RXRa (NR concentration 270 nM, RXRa partner concentration 90 nM)
Summary of the method: as §1

[7] = test system: PPARg:RXRa (NR concentration 180 nM, RXRa partner concentration 90 nM)
Summary of the method: as §1

[8] = test system: PPARg:RXRa 270nM:90nM, anti-RXR (NR concentration 270 nM, RXRa partner concentration 90 nM)
Summary of the method: as §1

[9] = test system: PPARg:RXRa 30nM:10nM, anti-RXR (NR concentration 30 nM, RXRa partner concentration 10 nM)
Summary of the method: as §1

[10] = test system: PPARg:RXRa 90nM:30nM, anti-RXR (NR concentration 90 nM, RXRa partner concentration 30 nM)
Summary of the method: as §1

[11] = test system: PPARg:RXRa DBDmut IVT, anti-RXR (DBD mutation: RXRa K156A/R161A, NR concentration 270 nM, RXRa partner concentration 90 nM)
Summary of the method: as §1

[12] = test system: PPARg:RXRa IVT, anti-PPARg (NR concentration 270 nM, RXRa partner concentration 90 nM)
Summary of the method: as §1

[13] = test system: PPARg DBDmut:RXRa IVT, anti-PPARg (DBD mutation: PPARg1 K132A/R137A, NR concentration 270 nM, RXRa partner concentration 90 nM)
Summary of the method: as §1

[14] = test system: PPARg DBDmut IVT, anti-PPARg (DBD mutation: PPARg1 K132A/R137A, NR concentration 270 nM)
Summary of the method: as §1

[15] = test system: PPARg homodimer (NR concentration 180 nM)
Summary of the method: as §1

[16] = test system: PXR:RXRa (NR concentration 270 nM, RXRa partner concentration 90 nM)
Summary of the method: as §1

[17] = test system: PXR homodimer (NR concentration 270 nM)
Summary of the method: as §1

[18] = test system: RARa:RXR (NR concentration 270 nM, RXRa partner concentration 90 nM)
Summary of the method: as §1

[19] = test system: RARa homodimer (NR concentration 270 nM)
Summary of the method: as §1

[20] = test system: RARb:RXRa (NR concentration 270 nM, RXRa partner concentration 90 nM)
Summary of the method: as §1

Row | Sequence | PBM binding z-score [1] | PBM binding z-score [2] | PBM binding z-score [3] | PBM binding z-score [4] | PBM binding z-score [5] | PBM binding z-score [6] | PBM binding z-score [7] | PBM binding z-score [8] | PBM binding z-score [9] | PBM binding z-score [10] | PBM binding z-score [11] | PBM binding z-score [12] | PBM binding z-score [13] | PBM binding z-score [14] | PBM binding z-score [15] | PBM binding z-score [16] | PBM binding z-score [17] | PBM binding z-score [18] | PBM binding z-score [19] | PBM binding z-score [20]
1 | CCTACTCGGCCATTCAGAGGTCATTGATCATATG | 3.34 | 4.79 | 7.45 | 4.25 | 1.6 | 3.7 | 1.05 | 1.96 | 0.587 | 1.31 | 2.23 | 1.88 | 0.471 | 0.672 | 2.68 | 4.91 | 3.38 | 4.55 | 1.67 | 3.27
2 | AAAGACAGGTGATGAAGGTAACTCAGGCTATCAT | -0.191 | -0.0472 | 0.0332 | 0.0714 | -0.0721 | 0.593 | 0.785 | 0.567 | 0.567 | 0.473 | 0.0134 | 0.744 | 0.665 | -0.142 | 0.408 | 0.0948 | 0.956 | 0.223 | 1 | 0.438
3 | TAGACTAGGTCAGATCGGGCCAGTATACGCTATA | 1.54 | 0.872 | -0.254 | 0.626 | 0.289 | 2.47 | 3.05 | 2.82 | 1.07 | 2.03 | 4.39 | 5.26 | 1.46 | 0.155 | 0.192 | 0.932 | -0.501 | 1.18 | -0.174 | 2.99
4 | ATATGTAGGTTACATCCGGGTCACTCAGGCTATG | 2.08 | 3.86 | 1.09 | 2.75 | 0.682 | 4.31 | 6.07 | 5.17 | 2.68 | 4.31 | 7.65 | 7.47 | 3.76 | 3.51 | 2.34 | 3.29 | 1.26 | 3.74 | 0.95 | 2.41
5 | CCAGACAGGTGAAAGGTAACTCTGTCTGGTACGC | 0.257 | 1.07 | -0.318 | 0.89 | -0.274 | 3.45 | 5.57 | 6.03 | 4.71 | 5.8 | 2.33 | 3.16 | 0.131 | -0.269 | 0.283 | 1.16 | -0.171 | 2.16 | -0.0874 | 1.24
6 | ACTCGGAGGACAAAGGTCAGACCTACGCCAGTGA | 4.44 | 4.05 | 2.02 | 3.64 | 0.528 | 4.93 | 7.6 | 6.95 | 4.94 | 6.85 | 0.683 | 3.73 | 0.128 | -0.307 | 3.27 | 4.16 | 0.401 | 5.43 | 1.5 | 4.5
7 | ACAGACTGGTGATGAAGGTAACTCAGGCTATCAT | -0.533 | -0.452 | -0.433 | -0.663 | -0.582 | -0.594 | 0.512 | 0.104 | -0.179 | -0.158 | -0.615 | -0.401 | 0.194 | -0.143 | -0.6 | -0.651 | -0.0629 | -0.424 | 0.115 | -0.396
8 | TCTATTAGTTGCAGGGCAACCGACGAGTCCGTTT | 0.562 | 0.804 | 0.147 | 0.702 | 0.559 | 0.736 | -0.219 | 1.62 | 3.41 | 2.38 | 2.17 | 1.01 | 0.15 | 1.26 | 0.494 | 0.353 | 0.498 | 0.391 | 0.736 | 0.851
9 | TCGAGTAGGTTACCAATGGGGCACTCAGCTTTCT | -0.431 | 0.466 | -1.03 | 0.379 | -0.732 | 0.966 | 0.351 | 1.39 | 1.09 | 1.15 | 3.78 | 3.08 | -0.534 | 0.223 | -0.453 | 0.0109 | -0.848 | 0.158 | -0.688 | 0.948
10 | TCGAGTGGGTTAGGGGCATTCAGAATGGCGTCGA | 0.437 | 0.401 | 0.0912 | 1.41 | 0.759 | 1.46 | 0.402 | 1.73 | 0.9 | 1.31 | 1.25 | 0.919 | -0.337 | -0.345 | 0.908 | 1.04 | 0.501 | 0.739 | 0.24 | 0.943
11 | ATCTCTAGGTAACCAAGTTCAGCGAATGCCGAAC | 0.438 | 0.886 | 0.803 | 0.7 | 0.602 | 1.4 | 0.655 | 1.07 | 0.316 | 0.524 | 3.55 | 2.95 | 1.37 | 0.686 | 0.704 | 2.02 | 1.3 | 1.04 | 0.165 | 1.34
12 | TCATATAGGTATATGCTAGGTGAAAGTCCGATCT | 0.567 | 0.913 | 0.175 | 0.545 | -0.249 | 0.818 | 0.703 | 1.78 | 3.31 | 2.54 | 2.4 | 1.07 | 0.908 | 1.63 | 0.436 | 0.612 | 0.215 | 0.893 | 0.379 | 0.145
13 | CAAACTAGGTCAAGAGGTCTAAGTCCGCTTCCCG | 3.48 | 2.8 | 0.46 | 1.7 | -0.0852 | 4.97 | 7.75 | 6.93 | 4.73 | 6.71 | 7.99 | 8.45 | 1.43 | 2.57 | 1.86 | 1.66 | -0.00755 | 2.65 | 0.497 | 4.1
14 | TGGCCTAGGTCATTCAGGGGCCAGTATAGAAAGC | 4.69 | 3.39 | 0.183 | 2.3 | 0.0581 | 3.59 | 2.15 | 2.33 | 0.133 | 1.5 | 1.06 | 2.22 | -0.515 | -0.779 | 1.82 | 2.48 | -0.213 | 3.77 | 0.313 | 3.94
